High-throughput results (PubChem BioAssay)
Compounds with a hit are over-represented: about 19% of the library has one in this group of screens.
SW480 rereplic = DNA re-replication induction in SW480 cells; SW480 DNA re-replication, Hoechst DNA content imaging, 48 h; AID 624297; Potency, µM (series often up to 46.1 µM), inactives show top-dose re-replication activation, usual class: activators; actives 1.8% (n = 340,000); note: potency is the fitted concentration of half-maximal effect; % of control where 0% means no effect; nearly all actives have a fitted effect of over 55% in size
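Compounds, transferred as 23 nL by pin tool, were incubated with cells for 48 hr; DNA content per nucleus was then quantified by Hoechst staining and fluorescence plate imaging.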
MCF10A rerep = inducers of DNA re-replication in MCF 10A breast cells | MCF 10A DNA re-replication, Hoechst nuclear intensity, 48 h | Potency, µM (titrated, usually from 46.1 µM), inactives show top-dose activity, positive = re-replication, usual class: activators | actives 2.9% (n = 350,000) | AID 624296; note: potency is the fitted concentration of half-maximal effect; % of control where 0% means no effect; nearly all actives have a fitted effect of over 50% in size
IL-1B inflam inh = inhibitors of inflammasome signaling (IL-1 beta secretion); THP-1 LPS/ATP IL-1B secretion, AlphaLISA, 16 h; hits give low values; activity change, % at 57.5 µM; actives 4.7% (n = 360,000); in the data active = activity change below about -50%; inconclusive = mostly about -30% to -49%; note: % is set by controls: 0 for no effect and ±100 for the full control effect
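Secreted IL-1B measured by AlphaLISA bead assay after 16 h compound exposure of THP-1 cells; compounds (final up to 57.5 uM) added 1 h before LPS (250 ng/mL) and ATP (1.25 mM) stimulation; lower signal means less secretion.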
Chronic BCR inh = chronic active BCR signaling inhibition; ABC-DLBCL IkBa-CBG/CBR reporter, luminescence ratio, 4 h; Potency, µM (highest dose often 46.1 µM), inactives show at the highest dose activity change, negative = inhibition, hits mostly inhibitors; actives 0.05% (n = 340,000); AID 493014; active = well fitted inhibition curve with a large enough effect in the signal ratio, with a control signal flat, not every such curve was filed as active; inconclusive = small, poorly fitted or top-dose-only effect, or effect the other way, or a change in a side signal; the % refers to the signal ratio;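 note: potency is the fitted concentration of half-maximal effect; plate controls were basal doxycycline-induced cells for no effect and cells given 10 µM MG132 for full effect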
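Doxycycline induced both beetle luciferases in TMD8 lymphoma cells; IKK-driven degradation limits the IkappaBalpha-fused green signal, while red luminescence normalises for cell number and nonspecific effects. Compounds tested up to 46 uM, 4 hrs.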
TDP1 cell noCPT = qHTS for Inhibitors of human tyrosyl-DNA phosphodiesterase 1 (TDP1): qHTS in cells in absence of CPT | DT40 Tdp1-/- hTDP1 cells, no CPT, ATP luminescence, 48 h | Potency, µM (series often up to 46.2 µM), without a hit: at the highest dose activity change, negative = growth inhibition, most hits filed as inhibitors | actives 15% (n = 420,000); note: potency is the fitted concentration of half-maximal effect; % is set by controls: 0 for no effect and ±100 for the full control effect; nearly all actives have a fitted effect of over 55% in size
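Growth of hTDP1-complemented DT40 Tdp1-knockout cells is measured by ATP luminescence after at least 48 hr compound exposure at 37 °C, with DMSO substituting for the 20 nM CPT used in the parallel screen.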
TDP1 cell CPT = DT40-hTDP1 cell growth loss with CPT; actives 12% (n = 420,000); AID 686979; chicken DT40 Tdp1-/-;hTDP1 cells + 20 nM CPT, ATP luminescence, 48 h; Potency, µM (titrated, usually from 46.2 µM), inactives show at the top dose activity change, negative = growth inhibition, usual class: inhibitors; note: potency is the fitted concentration of half-maximal effect; % is set by controls: 0 for no effect and ±100 for the full control effect; nearly all actives have a fitted effect of over 55% in size
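Chicken DT40 Tdp1-/- cells complemented with human TDP1, 400 cells/well, exposed to compounds plus 20 nM camptothecin for at least 48 h at 37 C; viability read as ATP content by CellTiter-Glo luminescence.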
* marks the source's active call; other numbers are inactive results; ? = inconclusive; . = no result shown. Unless noted, calls come from the whole dose curve; as a rule, active = well fitted curve in the direction sought with a large enough effect; inconclusive = small, poorly fitted or top-dose-only effect, or another doubt; inactive = no such curve, though single readings can be large; an effect the other way counts as inactive or inconclusive.

SMILES	SW480 rereplic	MCF10A rerep	IL-1B inflam inh	Chronic BCR inh	TDP1 cell noCPT	TDP1 cell CPT
O=C(Nc1cccc(C(F)(F)F)c1)c1ccc2sc([C@H]3C[C@H](O)[C@@H](CO)O3)nc2c1	.	.	32.1	.	23.1µM*	?
Cc1nc(NCc2ccc(S(N)(=O)=O)cc2)c2c(C)c(C)sc2n1	2.6%	0.6%	6.9	7.4%	?	?
CNC(=S)N/N=C(\C)c1ccc(Cl)c(Cl)c1	-20.8%	0.4%	-11.6	?	5.17µM*	4.11µM*
C=CCn1cc(C(=O)NCCCN(CC)CC)c(=O)c2cc(S(=O)(=O)N3CCC(C)CC3)ccc21	2.4%	?	-11.7	3.1%	-4.1%	-10.4%
Cc1cc(NC(=O)Nc2ccc(F)c(Cl)c2)no1	-1.4%	11.5%	-23.7	-2.7%	-10.5%	-26.6%
O=C(Nc1nc2cc3c(cc2s1)OCCO3)c1ccco1	?	?	?	?	16.4µM*	11.6µM*
O=C(O)CN1C(=O)C(=O)N(Cc2ccc(Cl)c(Cl)c2)C1=O	-6.0%	2.6%	5.6	6.7%	8.2%	-11.3%
O=S(=O)(NCc1ccc(F)cc1)c1ccc(N2CCCCS2(=O)=O)cc1	.	.	.	.	20.6µM*	23.1µM*
Cn1c(=O)[nH]c(=O)c2c1nc(N1CCCCCC1)n2Cc1cccc2ccccc12	-10.7%	?	-13.9	0.1%	16.4µM*	-21.0%
CC1(Cc2ccc(Cl)cc2)C(=O)Nc2c(Cl)ccc(Cl)c21 (stereo unspecified)	.	.	42.8	.	?	25.9µM*
COc1ccc2nc(NC(=O)C3CCN(S(=O)(=O)c4cccs4)CC3)sc2c1	11.4%	-1.0%	-74.6*	7.4%	29.1µM*	23.1µM*
COc1cc(CN(C)CCc2ccccn2)cc(OC)c1OC	0.3%	-5.8%	10.8	-3.5%	-6.4%	-1.4%
CN1C(=O)C2(c3ccccc31)N(c1cccc(C(F)(F)F)c1)C(=O)CS2(=O)=O (stereo unspecified)	.	.	.	.	-14.3%	-24.8%
COc1ccc(S(=O)(=O)Nc2ccc(Cc3ccncc3)cc2)cc1OC	-2.9%	10.2%	?	0.5%	14.6µM*	11.6µM*
CC(=O)Nc1ccc(NC(=O)c2ccccc2N(Cc2ccccc2)S(C)(=O)=O)cc1	?	?	6.9	1.4%	2.0%	11.9%
O=C(/C=C/c1ccccc1Cl)NC1CCS(=O)(=O)C1 (stereo unspecified)	?	?	46.4	2.2%	18.4µM*	20.6µM*
COc1ccc(NC(=O)CNS(=O)(=O)c2ccccc2)cc1Cl	?	8.2µM*	-16.5	-16.4%	-21.6%	?
COc1ccccc1NC(=O)Cn1c(=O)n(CCc2ccccc2)c(=O)c2c3c(sc21)CN(C(C)=O)CC3	.	.	.	.	16.4µM*	16.4µM*
Cn1cc(C2=C(c3cn(CCCSC(=N)N)c4ccccc34)C(=O)NC2=O)c2ccccc21	.	.	.	.	0.708µM*	0.631µM*
CCN(CC)S(=O)(=O)c1ccc2c(c1)N(CC(=O)N1CCN(c3ccc(Cl)cc3)CC1)C(=O)CO2	.	.	.	6.3%	16.4µM*	16.4µM*
CCOc1ccc(CCN2C(=O)C(=O)N([C@@H](Cc3ccccc3)CN3CCC[C@H]3CN3C(=O)C(=O)NC[C@@H]3Cc3ccccc3)C[C@@H]2CC(C)C)cc1	.	.	-79.5*	.	18.4µM*	?
Cc1ccccc1CN1CCC(Oc2ccc(C(=O)N3CCCC3)cc2)CC1	0.1%	?	1.0	-1.9%	-14.6%	-18.2%
Cc1cc2c(cc1C)C(=O)C(Br)=C(N)C2=O	?	?	-11.5	.	16.4µM*	25.9µM*
COc1ccc(-c2n[nH]c(=S)n2-c2ccc(C)cc2)cc1	3.1%	-2.1%	-22.7	-12.0%	?	?
CCN(C(=O)CSc1nccc(=O)[nH]1)c1cccc2ccccc12	28.6%	-3.4%	7.6	0.6%	-3.3%	-11.3%
SMILES	SW480 rereplic	MCF10A rerep	IL-1B inflam inh	Chronic BCR inh	TDP1 cell noCPT	TDP1 cell CPT
CCCCOc1ccc(-c2n[nH]c(=S)n2Cc2ccccc2)cc1	3.0%	?	29.7	?	25.9µM*	?
COCCn1nnnc1C(c1ccc(C)cc1)N1CCN(Cc2ccc3c(c2)OCO3)CC1 (stereo unspecified)	-6.8%	-10.5%	-14.4	1.7%	?	16.4µM*
CCOC(=O)C1CCN(C(=O)CNC(=O)Cn2c(C)cc3ccccc3c2=O)CC1	-5.8%	?	-14.9	0.3%	-15.5%	3.2%
O=C(O)c1c(-c2ccccc2)oc2ccc(O)cc12	-7.0%	0.1%	22.5	-0.2%	-2.0%	14.7%
OC(c1ccc2c(c1)CN(Cc1cccn1-c1ncccn1)CCO2)C1CCCCC1 (stereo unspecified)	.	.	.	.	-22.9%	6.6%
CCc1nc(C)cn1S(=O)(=O)c1cc(Cl)c(OC)cc1Cl	15.1%	?	24.4	?	?	?
Cc1c(C)n2c3c(cccc13)CC2	-10.9%	-35.0%	34.9	2.2%	-4.7%	0.4%
Cc1c(CC(=O)N[C@@H](C)C(=O)O)c(=O)oc2cc3c(cc12)CCC(C)(C)O3	-9.4%	-0.2%	-3.0	9.8%	-22.7%	11.0%
CCOc1c(Br)cc(C2NS(=O)(=O)N=C3CCCCCN32)cc1OC (stereo unspecified)	16.6%	-0.3%	0.0	?	16.4µM*	?
CCOC(=O)CSC1=NC(=O)/C(=C/c2ccc(Br)cc2)S1	20.2%	?	-63.6*	?	4.11µM*	2.59µM*
O=C(Nc1ccc2c(c1)CCCN2C(=O)c1cccs1)c1cccc(F)c1	-9.6%	18.7%	.	?	?	?
FC(F)(F)c1nc2ccccc2n2c(-c3ccc(Cl)cc3)nnc12	26.4%	13µM*	?	9.1%	11.6µM*	7.31µM*
COc1ccc(C(C(=O)NC2CCCCC2)N(C(=O)CCl)c2cccc(Cl)c2)cc1 (stereo unspecified)	?	20.6µM*	-110.2*	?	1.84µM*	2.31µM*
CCc1ccc2[nH]c(=O)c(CN(Cc3ccc4c(c3)OCO4)C(=O)c3ccco3)cc2c1	5.0%	?	-21.6	0.8%	?	23.1µM*
CCc1cccc(NC(=O)CCS(=O)(=O)c2cc3c4c(c2)CCN4C(=O)CC3)c1	.	.	.	.	1.4%	-0.5%
CCC(OC(C)=O)c1cc2c(cc1[N+](=O)[O-])OCCO2 (stereo unspecified)	-19.5%	-2.9%	11.1	4.1%	-20.8%	14.2%
CC1(C(=O)NCc2ccccc2)CCC(=O)N1C1CCN(Cc2ccccc2)CC1 (stereo unspecified)	.	.	17.3	.	-5.9%	-6.0%
